# Results reported in PubChem BioAssay (EPA / NIEHS).
# Records with an inconclusive call do not appear. More than one record can exist for a structure, and the calls need not agree. The source made the active and inactive calls. How the source made its calls: active means hit-call score of the fitted dose curve at least 0.9, where 1 is the maximum; inconclusive means response in the unintended direction; inactive means score below 0.9.
# Target: Retinoic acid receptor RXR-alpha (Homo sapiens) (UniProt P19793)
# Assay: OT_NURR1_NURR1RXRa_0480: Odyssey Thera (OT) 8-hour HEK293T Protein Complementation Assay for Nurr1/retinoid X receptor (RXR) (AID 2283385)
# Experimental: OT_NURR1_NURR1RXRa_0480 is a cell-based assay that uses HEK293T, a human kidney cell line, with measurements taken at 8 hours after chemical dosing in a 384-well plate.OT_NURR1_NURR1RXRa_0480 is one of one assay component(s) measured or calculated from the OT_NURR1_NURR1RXRa_0480 assay. It is designed to make measurements of protein fragment complementation, a form of binding reporter, as detected with fluorescence intensity signals by Protein-fragment Complementation technology.Data from the assay component OT_NURR1_NURR1RXRa_0480 was analyzed into 1 assay endpoint. This assay endpoint, OT_NURR1_NURR1RXRa_0480, was analyzed in the positive analysis fitting direction relative to DMSO as the negative control and baseline of activity. Using a type of binding reporter, measures of receptor for gain-of-signal activity can be used to understand the binding at the pathway-level as they relate to the gene RXRA. Furthermore, this assay endpoint can be referred to as a primary readout, because the performed assay has only produced 1 assay endpoint. To generalize the intended target to other relatable targets, this assay endpoint is annotated to the nuclear receptor intended target family, where the subfamily is non-steroidal.
# Protein-fragment complementation assay, or PCA, is a method for the identification and quantification of protein-protein interactions. In the PCA, the proteins of interest ("bait" and "prey") are each covalently linked to fragments of a third protein (e.g. DHFR, which acts as a "reporter"). Interaction between the bait and the prey proteins brings the fragments of the reporter protein in close proximity to allow them to form a functional reporter protein whose activity can be measured.
# Sequence of Retinoic acid receptor RXR-alpha (Homo sapiens) (P19793 whole entry, looked up): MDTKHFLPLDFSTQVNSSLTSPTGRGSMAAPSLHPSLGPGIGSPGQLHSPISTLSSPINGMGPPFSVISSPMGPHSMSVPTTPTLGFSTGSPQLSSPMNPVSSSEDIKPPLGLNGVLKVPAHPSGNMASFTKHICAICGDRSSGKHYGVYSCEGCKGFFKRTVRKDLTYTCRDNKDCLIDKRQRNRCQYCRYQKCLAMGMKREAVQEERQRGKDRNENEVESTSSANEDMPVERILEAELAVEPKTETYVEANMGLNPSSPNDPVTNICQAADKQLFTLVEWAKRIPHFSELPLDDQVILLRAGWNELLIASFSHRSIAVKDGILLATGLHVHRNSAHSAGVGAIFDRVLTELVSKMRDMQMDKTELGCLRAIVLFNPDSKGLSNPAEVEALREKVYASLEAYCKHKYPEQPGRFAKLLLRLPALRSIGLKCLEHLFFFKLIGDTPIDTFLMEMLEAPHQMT
SMILES,outcome,AC50
CCOP(=S)(Oc1ccc([N+](=O)[O-])cc1)c1ccccc1 (stereo not given),inactive,–
O=[N+]([O-])c1ccc(Cl)c(Cl)c1,inactive,–
O=C(O)C(Cl)Cl,inactive,–
O=P(OCC(Br)CBr)(OCC(Br)CBr)OCC(Br)CBr (stereo not given),inactive,–
O=P1(N(CCCl)CCCl)NCCCO1 (stereo not given),inactive,–
CCCCN(CCCC)SN(C)C(=O)Oc1cccc2c1OC(C)(C)C2,inactive,86.2 µM (active)
CCCCCCCc1ccc(O)cc1,inactive,50 µM (active)
c1ccc(OP(Oc2ccccc2)Oc2ccccc2)cc1,inactive,–
Cc1ccc([N+](=O)[O-])cc1C,inactive,–
O=NN1CCCC1,inactive,–
FC(F)(F)c1ccc(Cl)cc1,inactive,–
CCCCC(CC)COC(=O)c1c(Br)c(Br)c(Br)c(Br)c1C(=O)OCC(CC)CCCC (stereo not given),inactive,–
O=[N+]([O-])c1ccccc1,inactive,–
c1ccc2c(c1)Nc1ccccc1S2,inactive,–
CCCCC(CC)COP(=O)(Oc1ccccc1)Oc1ccccc1 (stereo not given),inactive,–
CSC(C)(C)C=NO,inactive,–
O=P(Oc1ccccc1)(Oc1ccccc1)Oc1ccccc1,inactive,–
CCOC(=O)c1ccccc1C(=O)OCC,inactive,–
CCOc1ccc(C(C)(C)COCc2cccc(Oc3ccccc3)c2)cc1,inactive,–

SMILES,outcome,AC50
O=C(CBr)OCc1ccccc1,inactive,–
Nc1cc2c3c(c1)C(c1ccccc1)=N[C@@H](NC(=O)c1cccnc1)C(=O)N3CC2,–,50 µM (active)
CC(Cl)(Cl)C(=O)O,inactive,–
ClC(Cl)c1ccccc1,inactive,–
Cc1ccc(N)cc1N,inactive,–
O=S1(=O)OCC2C(CO1)C1(Cl)C(Cl)=C(Cl)C2(Cl)C1(Cl)Cl (stereo not given),inactive,–
CCCCOCCOP(=O)(OCCOCCCC)OCCOCCCC,inactive,–
Cc1ccc(O)cc1C,inactive,–
CCC(C)(C)c1ccc(O)cc1,inactive,–
O=C(O)CF,inactive,–
CCCCN(CCCC)N=O,inactive,–
CCCN(CCC)c1c([N+](=O)[O-])cc(C(C)C)cc1[N+](=O)[O-],inactive,75.7 µM (active)
CC(C)(C)c1ccc(O)cc1,inactive,–
CCNc1nc(Cl)nc(NC(C)(C)C)n1,inactive,–
OCC1CO1 (stereo not given),inactive,–
COCCOCCO,inactive,–
Nc1ccc(Cl)cc1,inactive,–
CO/N=C(/C(=O)OC)c1ccccc1COc1ccccc1C,inactive,–
